Bioassay records as filed in PubChem BioAssay.
LDHA inh: qHTS assay for inhibitors of human lactate dehydrogenase; L-lactate dehydrogenase A chain (Homo sapiens), P00338; 0.15% of 480,000 active; activity change, % (values are at about 110 or 230 µM); purified LDHA, NADH/diaphorase-resazurin fluorescence; active compounds read low; in the data active = activity change below about -30%; inconclusive = mostly about -25% to -30%;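 also: plate controls were DMSO wells for no effect and wells without enzyme for full effect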
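LDH5 2 nM; NADH 0.06 mM, pyruvate 0.2 mM; 200 mM Tris pH 7.4, EDTA, Tween-20; 5 min RT. Detection: diaphorase 0.133 mg/mL + resazurin 37 µM, fluorescence ex540/em590 at 0 and 20 min; normalized to enzyme-free and DMSO wells.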
RORg inh: qHTS for inhibitors of ROR gamma transcriptional activity; Drosophila S2 Gal4-RORgamma UAS-luciferase reporter, 20 h; Nuclear receptor ROR-gamma (Mus musculus), P51450; Potency, µM (doses to about 53.6 µM), inactives show at the top dose activity change, negative = inhibition, hits mostly inhibitors; 5.4% of 310,000 active; also: potency is read from the fitted curve at half-maximal effect; nearly all actives have a fitted effect of over 60% in size
Target sequence (P51450 whole entry, looked up, the tested form may be a part): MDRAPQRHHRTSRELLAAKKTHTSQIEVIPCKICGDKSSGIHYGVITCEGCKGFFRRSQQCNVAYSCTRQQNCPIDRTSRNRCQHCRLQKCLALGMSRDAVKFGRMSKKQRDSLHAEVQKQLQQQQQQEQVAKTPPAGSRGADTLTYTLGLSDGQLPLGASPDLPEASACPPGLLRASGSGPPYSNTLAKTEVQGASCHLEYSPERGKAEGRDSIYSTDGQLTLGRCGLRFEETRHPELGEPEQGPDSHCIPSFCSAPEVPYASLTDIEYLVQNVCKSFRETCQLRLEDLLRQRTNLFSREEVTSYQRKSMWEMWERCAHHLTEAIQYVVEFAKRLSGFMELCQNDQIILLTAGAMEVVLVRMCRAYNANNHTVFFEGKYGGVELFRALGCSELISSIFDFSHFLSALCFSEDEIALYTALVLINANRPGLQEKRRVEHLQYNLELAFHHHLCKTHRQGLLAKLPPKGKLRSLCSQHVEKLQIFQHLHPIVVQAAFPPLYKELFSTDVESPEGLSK
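A Gal4/UAS one-hybrid system in insect cells: metallothionein-promoter Gal4–ROR gamma fusion plus Photinus luciferase reporter. Copper sulfate 700 uM final, 20 hr ambient incubation, luminescent detection after 10 min with reagent.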
IL-1B inflam inh: qHTS for Inhibitors of Inflammasome Signaling: IL-1-beta AlphaLISA Primary Screen; 4.7% of 360,000 active; activity change, % at 57.5 µM; THP-1 LPS/ATP IL-1B secretion, AlphaLISA, 16 h; active compounds read low; AID 743279, 2014; in the data active = activity change below about -50%; inconclusive = mostly about -30% to -49%
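THP-1 cells pretreated 1 hr with compounds (up to 57.5 uM final), then stimulated with LPS (250 ng/mL final) plus ATP (1.25 mM final); secreted IL-1B measured by AlphaLISA after 16 hr, decreased signal indicating inhibition.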
DT40 TDP1 CPT: qHTS for Inhibitors of human tyrosyl-DNA phosphodiesterase 1 (TDP1): qHTS in cells in presence of CPT; 12% of 420,000 active; AID 686979, 2013; chicken DT40 Tdp1-/-;hTDP1 cells + 20 nM CPT, ATP luminescence, 48 h; Potency, µM (titrated, usually from 46.2 µM), without a hit: at the highest dose activity change, negative = growth inhibition, most hits filed as inhibitors; also: potency is read from the fitted curve at half-maximal effect; nearly all actives have a fitted effect of over 55% in size
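Cell growth measured by CellTiter-Glo luminescence after a minimum 48 h, 37 C compound exposure with 20 nM CPT in Tdp1-knockout DT40 cells stably expressing hTDP1, seeded 400/well; qHTS titration format.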
Gal4-VP16 FLuc: VP16 counterscreen qHTS for inhibitors of ROR gamma transcriptional activity; Drosophila S2 Gal4-VP16 UAS-luciferase, luminescence, 20 h; Potency, µM (doses to about 53.6 µM), inactives show at the top dose activity, negative = inhibition, actives largely listed as inhibitors; 3.5% of 310,000 active; AID 2546, 2010;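 also: Gal4-VP16 expression switched on by copper sulfate through the metallothionein promoter; potency is read from the fitted curve at half-maximal effect; nearly all actives have a fitted effect of over 50% in size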
DT40 TDP1 no CPT: qHTS for Inhibitors of human tyrosyl-DNA phosphodiesterase 1 (TDP1): qHTS in cells in absence of CPT; DT40 Tdp1-/- hTDP1 cells, no CPT, ATP luminescence, 48 h; Potency, µM (top dose mostly 46.2 µM), inactives show at the highest dose activity change, negative = growth inhibition, most hits filed as inhibitors; 15% of 420,000 active; also: potency is read from the fitted curve at half-maximal effect; nearly all actives have a fitted effect of over 55% in size
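Luminescent ATP content (CellTiter-Glo) served as the growth readout. Knockout chicken DT40 cells expressing human TDP1 were exposed to compounds without camptothecin for a minimum 48 hr at 37 °C.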
* = called active by the depositor; ? = inconclusive; nt = no result given; [ ] = remark or other dose. Hits are enriched below; roughly 18% of the tested compounds scored in any of these assays. Unless noted, calls follow the shape of the dose curve; as a rule, active = well fitted curve in the direction sought with a large enough effect; inconclusive = small, poorly fitted or top-dose-only effect, or another doubt; inactive = no such curve, though single readings can be large; an effect the other way counts as inactive or inconclusive. Unless noted, % is scaled to controls: 0 for no effect and ±100 for the full control effect.

SMILES	LDHA inh	RORg inh	IL-1B inflam inh	DT40 TDP1 CPT	Gal4-VP16 FLuc	DT40 TDP1 no CPT
CCOC(=O)Cc1c(C)nc2c(-c3ccc(Cl)cc3)c(C)[nH]n2c1=O	-4	6.3µM*	42	23µM*	6.3µM*	23µM*
CCCc1[nH]nc2c1C(c1ccsc1)C(C#N)=C(N)O2 (configuration not stated)	-6	10%	-228*	16µM*	-9%	?
CCc1ccc(Sc2cc(C(=O)NCc3cccc(OC)c3)c3ccccc3n2)cc1	2	nt	nt	16µM*	nt	?
CCOC(=O)C(=O)Nc1ccc(NC(C)=O)cc1	-9	nt	nt	nt	nt	nt
COc1ccc2c(C)c(CC(=O)NCc3ccccc3)c(=O)oc2c1OC	9	nt	nt	nt	nt	nt
Cn1nc(C(=O)Nc2ccc(C(C)(C)C)cc2)c2ccccc2c1=O	2	nt	nt	nt	nt	nt
N#C/C(=C/c1ccc(N2CCOCC2)o1)C(=O)NC1CCCCC1	-3	39%	-6	?	?	?
O=C(Nc1ccc(Cl)cc1)Nc1nnc(CSCc2ccccc2)s1	0	5%	-3	16µM*	-1%	18µM*
CCC(NC(=O)Nc1cc(OC)ccc1OC)c1c(-n2cccc2)sc2c1CCN(CC)C2 (configuration not stated)	-7	nt	nt	?	nt	23µM*
C=CCC[C@H](Cc1ccc(F)cc1)C(=O)OC[C@@H](NC(=O)[C@@H](CC=C)CC(=O)N[C@@H](CO)Cc1ccccc1)C(C)(C)C	6	nt	-60*	21µM*	nt	21µM*
COc1ccc(-c2cc(C(=O)N3CCN(c4ccccc4OC)CC3)no2)cc1OC	-7	33%	-7	-15%	-1%[10 µM]	21µM*
Cc1ccc(OCC(=O)Nc2ccc3c4c(cccc24)CC3)c(C)c1	-6	-3%	-10	-27%	-7%	?
Cc1ccc(C)c(N2CCN(C(=O)c3cc4ccc5cccnc5c4[nH]3)CC2)c1	-1	nt	nt	29µM*	nt	?
Cc1cc(=O)c2ccccc2n1Cc1ccccc1	4	?	-50*	?	-21%	16µM*
O=[N+]([O-])c1ccc(/C=N/Nc2ccc3ccccc3c2)o1	3	-11%	-9	?	-29%	-30%
Cc1nc(SCC(=O)Nc2ccc(F)cc2)c(C#N)c(C)c1CC(=O)c1ccc(Br)cc1	-6	9%	15	16µM*	?	?
CN(C(=O)c1cc2c(=O)n3ccccc3nc2n1C)c1ccccc1	3	nt	nt	12µM*	nt	?
COc1cccc(NC(=O)CN(C)C(=O)c2ccc3ccccc3c2)c1	-12	-8%	17	-3%	-1%	2%
Cc1ccc(S(=O)(=O)CCC(=O)NCCN2C(=O)S/C(=C\c3ccccc3)C2=O)cc1	-2	?	?	?	-28%	?
Cc1ccc(O)c(/C=N/NC(=O)Cc2ccc(Cl)cc2)c1	-1	0.63µM*	95	?	0.63µM*	?
CCn1ccnc1CN(C)Cc1nc(-c2ccccc2)no1	-6	?	9	-14%	?	0%
COc1ccc(C(=O)Nc2ccccc2C(=O)N/N=C/c2ccncc2)cc1OC	-7	3.5µM*	-20	16µM*	5.6µM*	16µM*
C[C@H](N)c1nnc(SCC(=O)c2ccc(Cl)cc2)o1	-13	-20%	12	4%	-8%	-1%
N#Cc1nc(COc2ccccc2F)oc1NCCc1ccccc1	0	?	-77*	-5%	17%	-19%
CN(C)c1ccc(/C=C/c2ccnc3cc(Cl)cc(Cl)c23)cc1	4	nt	nt	?	nt	?
SMILES	LDHA inh	RORg inh	IL-1B inflam inh	DT40 TDP1 CPT	Gal4-VP16 FLuc	DT40 TDP1 no CPT
Cc1ccc2cc(CN(c3ccccc3)S(C)(=O)=O)c(=O)[nH]c2c1	8	nt	nt	nt	nt	nt
O=C(Nc1nnc(S(=O)(=O)N2CCCc3ccccc32)s1)c1ccccc1	-16	nt	nt	?	nt	?
COc1cc(OC)c(OC)cc1CN1CCc2nc(N3CCN(c4ncccn4)CC3)ncc2C1	7	nt	nt	16µM*	nt	23µM*
Cc1cc(Cl)nc(-c2ccccc2O)n1	-5	-19%	?	-4%	1%	13%
CC(C)c1ccc(N2C(=O)CC(Sc3nc4ccccc4o3)C2=O)cc1 (configuration not stated)	6	5µM*	-1	4.6µM*	4µM*	5.8µM*
O=C(NC1CCCCC1)C(c1ccnc2ccccc12)n1c(=O)c(-c2ccco2)nc2ccccc21 (configuration not stated)	6	nt	-12	13µM*	nt	13µM*
O=C(Nc1ccc(Cl)c(Cl)c1)N[C@@H]1CC[C@@H](CCn2cc(C3CCCCC3)nn2)O[C@@H]1CO	1	nt	58	?	nt	21µM*
O[C@@H]1CN(CC2CCCCC2)[C@@H](c2ccc(Cl)cc2)C[C@H]1n1cc(C2CC2)nn1	-20	nt	-51*	?	nt	23µM*
CCOc1ccc2nc(N3CCN(C(=O)CCS(=O)(=O)c4ccccc4)CC3)sc2c1	4	nt	nt	nt	nt	nt
CCc1cc(C(=O)OC)c(NC(=O)c2c(CC)noc2C)s1	-4	nt	nt	nt	nt	nt
CCOC(=O)/C(C#N)=C1\Nc2ccccc2N=C1N(CC(C)C)CC(C)C	5	-6%	-59*	?	5%	18µM*
COc1cc(OC)cc(C(=O)NC(=S)N(Cc2ccccc2)C(C)C)c1	-4	0.5µM*	4	?	0.89µM*	?
c1ccc(Cn2ncc3c2CCCC3NCc2ccsc2)cc1 (configuration not stated)	5	nt	nt	nt	nt	nt
CCN(CC)C(=O)c1sc2c(c1C)c(=O)n(-c1ccc(C)c(C)c1)c(=O)n2Cc1cccc(Cl)c1	0	nt	nt	21µM*	nt	?
COc1cccc(CC2(CO)CCN(CC3=CC[C@H]4C[C@@H]3C4(C)C)CC2)c1	2	-1%	-55*	?	-1%	?
NC(=O)C1CCN(C2CC(=O)N(Cc3ccc(N4CCCC4=O)cc3)C2=O)CC1 (configuration not stated)	-8	-24%	4	26µM*	1%	?
C/C(CC(C)(C)c1ccccc1)=N\NC(=O)CCSc1ccccc1	1	nt	nt	nt	nt	nt
N#CCCN(Cc1cccnc1)C(=S)NC(=O)c1ccco1	-7	-36%	-3	27%	5%	6%
COc1ccc(NC(=O)c2c(C)oc3ccc(O)c(CN4CCN(Cc5ccccc5)CC4)c23)cc1	-4	nt	nt	21µM*	nt	12µM*
O=c1c2cccnc2n(Cc2ccc(Cl)cc2)c(=O)n1Cc1ccc(F)cc1	-1	nt	nt	?	nt	8.2µM*
